# Source: PubChem BioAssay (Tox21)
# Records with an inconclusive call do not appear. A call without a number means that no potency is given here. Values without a mark were called inactive. The source made the active and inactive calls. Unless noted, calls follow the shape of the full dose curve.
# How the values were obtained:
# [1] = qHTS assay to identify small molecule agonists of the vitamin D receptor (VDR) signaling pathway - cell viability counter screen (AID 743224; active = well fitted curve in the direction sought with a large enough effect in the repeat runs; an effect the other way counts as inactive or inconclusive; also: nearly all actives have a fitted effect of over 50% in size; also: potency is read from the fitted curve at half-maximal effect; as to activity change, negative = cytotoxicity: series mostly up to about 63 µM)
# How it was run: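 VDR-bla cells, 4 h after plating, exposed to compounds for 16 h at 37C; viability then read in the same wells as CellTiter-Glo luminescence after 30 min at room temperature, following the bla FRET read.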
# [2] = qHTS assay to identify small molecule antagonists of the vitamin D receptor (VDR) signaling pathway - cell viability counter screen (AID 743225; active = well fitted curve in the direction sought with a large enough effect in the repeat runs; an effect the other way counts as inactive or inconclusive; also: nearly all actives have a fitted effect of over 50% in size; also: potency is read from the fitted curve at half-maximal effect)
# How it was run: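 Cytotoxicity toward the VDR-bla HEK 293T line was scored by ATP-based CellTiter-Glo luminescence, read in the wells already used for the beta-lactamase readout after 16 h compound treatment under 3 nM 1-alpha,25-dihydroxyvitamin D3 stimulation.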
# [3] = qHTS assay to identify small molecule agonists of the NFkB signaling pathway - cell viability counter screen (AID 1159515); also: series mostly up to about 61 µM; nearly all actives have a fitted effect of over 55% in size
# How it was run: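 NFkB-bla ME-180 cells, 2,000/well, plated overnight at 37 C; compound added for 5 hr at 37 C. Viability read in the same wells as the bla reporter, by CellTiter-Glo luminescence after 30 min at room temperature.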
# [4] = qHTS assay to identify small molecule agonists of the endoplasmic reticulum stress response signaling pathway (AID 1159516; active = well fitted activation curve with a large enough effect in the signal ratio in the repeat runs, not every such curve was filed as active; the % refers to the signal ratio)
# How it was run: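 CellSensor ESRE-bla HeLa cells, 1,500 per well, plated overnight, then exposed to compounds for 5 hr at 37 C. Beta-lactamase reporter read with LiveBLAzer B/G FRET substrate after 2 hr at room temperature, 405 nm excitation, 460 and 530 nm emission.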
# [5] = qHTS assay to identify small molecule agonists of the endoplasmic reticulum stress response signaling pathway - cell viability counter screen (AID 1159517);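 also: HeLa cells carrying an ER stress response element beta-lactamase reporter; series mostly up to about 61 µM; nearly all actives have a fitted effect of over 50% in size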
# How it was run: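 Luminescence readout: CellTiter-Glo, 30 min RT, same wells as the ESRE-bla reporter read. HeLa ESRE-bla, 1,500 cells/well, o/n 37 C; cpd 5 hr 37 C/5% CO2.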
# [6] = qHTS assay to identify small molecule antagonists of the retinoid-related orphan receptor gamma (ROR-gamma) signaling pathway - cell viability counter screen (AID 1159520; active = well fitted curve in the direction sought with a large enough effect in the repeat runs; an effect the other way counts as inactive or inconclusive; also: nearly all actives have a fitted effect of over 50% in size; also: potency is read from the fitted curve at half-maximal effect)
# How it was run: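 Tet-on ROR gamma CHO cells (1,000/well) were plated 4 hr, given compounds in DMSO for 2 hr at 37 C, then induced with 1 uM final doxycycline for 16 hr. Viability was read as ATP by CellTiter-Glo luminescence after 30 min.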
# [7] = qHTS assay to identify small molecule agonists of the AP-1 signaling pathway - cell viability counter screen (AID 1159525); also: nearly all actives have a fitted effect of over 55% in size
# How it was run: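 ME-180 AP-1-bla, 2500 cells/well, Opti-MEM + 0.5% dialyzed FBS; overnight 37 °C; cpd 15-pt titration, 5 h 37 °C; CellTiter-Glo 30 min RT; luminescence read; normalised to TOAB and DMSO controls.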
# [8] = target: Retinoic acid receptor RXR-alpha (Homo sapiens) (UniProt P19793); assay: qHTS assay to identify small molecule agonists of the RXR signaling pathway (AID 1159527); also: nearly all actives have a fitted effect of over 35% in size; also: potency is read from the fitted curve at half-maximal effect
# How it was run: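 Reporter activation is measured as beta-lactamase activity via FRET substrate cleavage (emission 460/530 nm) in HEK 293T cells expressing an RXR-alpha-driven bla construct, following 16 hr compound exposure at 37 C.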
# [9] = target: Nuclear receptor ROR-gamma (Homo sapiens) (UniProt P51449); assay: qHTS assay to identify small molecule antagonists of the retinoid-related orphan receptor gamma (ROR-gamma) signaling pathway (AID 1159521; active = well fitted curve in the direction sought with a large enough effect in the repeat runs; an effect the other way counts as inactive or inconclusive; also: nearly all actives have a fitted effect of over 50% in size; also: potency is read from the fitted curve at half-maximal effect)
# How it was run: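 Readout: ONE-Glo luciferase luminescence, 30 min at room temperature. System: Tet-on RORγ CHO, RORE-LUC. Sequence: compound 2 h, doxycycline 1 uM final, 16 h at 37 C.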
# [10] = qHTS assay to identify small molecule agonists of the AP-1 signaling pathway (AID 1159526)
# Sequence of Retinoic acid receptor RXR-alpha (Homo sapiens) (P19793 whole entry, looked up): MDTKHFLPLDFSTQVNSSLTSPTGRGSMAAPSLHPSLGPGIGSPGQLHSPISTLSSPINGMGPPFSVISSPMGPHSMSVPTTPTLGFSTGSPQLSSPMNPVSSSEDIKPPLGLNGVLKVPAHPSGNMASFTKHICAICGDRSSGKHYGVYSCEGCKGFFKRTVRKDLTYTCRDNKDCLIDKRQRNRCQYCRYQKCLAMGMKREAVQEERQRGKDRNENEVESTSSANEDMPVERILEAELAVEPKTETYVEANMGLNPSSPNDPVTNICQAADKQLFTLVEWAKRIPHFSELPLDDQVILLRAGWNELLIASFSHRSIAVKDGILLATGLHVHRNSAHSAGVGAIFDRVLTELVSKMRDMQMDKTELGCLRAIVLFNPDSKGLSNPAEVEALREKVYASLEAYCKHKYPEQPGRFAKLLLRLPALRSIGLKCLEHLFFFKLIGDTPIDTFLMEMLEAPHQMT
structure (smiles),measurement,setting,value
c1ccc(C(O[C@H]2CCCN(CCc3ccc4c(c3)OCO4)C2)c2ccccc2)cc1,Potency,[1],inactive
same,Potency,[2],inactive
same,Potency,[3],inactive
same,Potency,[4],inactive
same,Potency,[5],inactive
same,Potency,[6],inactive
same,Potency,[7],inactive
CCCNCC(O)COc1ccccc1C(=O)CCc1ccccc1 (centres undefined),Potency,[2],inactive
same,Potency,[3],inactive
same,Potency,[4],inactive
same,Potency,[5],inactive
same,Potency,[6],inactive
same,Potency,[7],inactive
O=C(NCCO[N+](=O)[O-])c1cccnc1,Potency,[1],inactive
same,Potency,[2],inactive
same,Potency,[3],inactive
same,Potency,[4],inactive
same,Potency,[5],inactive
same,Potency,[6],inactive
same,Potency,[7],inactive
same,Potency,[8],inactive
CC(COCCO)OCCO (centres undefined),Potency,[2],inactive
same,Potency,[3],inactive
same,Potency,[4],inactive
same,Potency,[5],inactive
same,Potency,[6],inactive
same,Potency,[7],inactive
CN(C)c1ccc(CCO)cc1,Potency,[1],inactive
same,Potency,[2],inactive
same,Potency,[3],inactive
same,Potency,[4],inactive
same,Potency,[5],inactive
same,Potency,[6],inactive
same,Potency,[7],inactive
CCCCCC[C@@H](O)C/C=C\CCCCCCCC(=O)OC,Potency,[1],inactive
same,Potency,[2],inactive
same,Potency,[3],inactive
same,Potency,[4],inactive
same,Potency,[5],inactive
same,Potency,[6],inactive
same,Potency,[7],inactive
C=CC(=O)OCCOc1ccccc1,Potency,[1],inactive
same,Potency,[2],inactive
same,Potency,[3],inactive
same,Potency,[4],inactive
same,Potency,[5],inactive
same,Potency,[6],inactive
same,Potency,[7],inactive
COc1ccc(C(=O)c2ccc(OC)cc2O)c(O)c1,Potency,[2],inactive
same,Potency,[3],inactive
same,Potency,[4],inactive
same,Potency,[5],inactive
same,Potency,[9],inactive
same,Potency,[7],inactive
same,Potency,[10],inactive
O=C(Nc1ccccc1)c1ccccc1O,Potency,[2],inactive
same,Potency,[3],inactive
same,Potency,[4],inactive
same,Potency,[5],inactive
same,Potency,[9],inactive
same,Potency,[7],inactive
same,Potency,[10],inactive
same,Potency,[8],inactive
C=CC(=O)OCCOCCOC(=O)C=C,Potency,[3],inactive
same,Potency,[4],inactive
same,Potency,[6],13.7 µM (active)
C=CCOc1ccccc1OCC(O)CNC(C)C (centres undefined),Potency,[1],inactive
same,Potency,[2],inactive
same,Potency,[3],inactive
same,Potency,[4],inactive
same,Potency,[5],inactive
same,Potency,[6],inactive
same,Potency,[7],inactive
same,Potency,[8],inactive
O=C(c1ccc(F)cc1)C1CCN(CCn2c(=S)[nH]c3ccccc3c2=O)CC1,Potency,[2],inactive
same,Potency,[3],inactive
same,Potency,[4],inactive
same,Potency,[5],inactive
same,Potency,[6],inactive
same,Potency,[7],inactive
O=C(O)C1(C(=O)Nc2ccc(Cl)cc2Cl)CC1,Potency,[1],inactive
same,Potency,[2],inactive
same,Potency,[3],inactive
same,Potency,[4],inactive
same,Potency,[5],inactive
same,Potency,[6],inactive
same,Potency,[7],inactive
CCN(CC)CCNc1ccc(CNC=O)c2sc3ccc(OC)cc3c(=O)c12,Potency,[2],43.6 µM (active)
same,Potency,[3],inactive
same,Potency,[4],inactive
same,Potency,[5],inactive
same,Potency,[6],54.5 µM (active)
same,Potency,[7],inactive
same,Potency,[10],inactive
Nc1ncn([C@H]2C[C@H](O)[C@@H](CO)O2)c(=O)n1,Potency,[2],inactive
same,Potency,[3],inactive
same,Potency,[4],inactive
same,Potency,[5],inactive
same,Potency,[6],inactive
same,Potency,[7],inactive
COc1ccc(S(=O)(=O)N2C(=O)[C@@](c3ccccc3OC)(N3C[C@H](O)C[C@H]3C(=O)N(C)C)c3cc(Cl)ccc32)c(OC)c1,Potency,[2],inactive
same,Potency,[3],inactive
same,Potency,[4],inactive
same,Potency,[5],inactive
same,Potency,[6],inactive
same,Potency,[7],inactive
same,Potency,[10],inactive
C/C=C/C(=O)CC,"activity change, negative = cytotoxicity",[1],7.61% [at 13.2 µM]
same,"viability change, negative = cytotoxic",[2],1.57% [at 15.1 µM]
same,"activity, negative = cytotoxic",[3],18.8% [at 15.1 µM]
same,activation,[4],0.579% [at 15.1 µM]
same,"activity change, negative = cytotoxicity",[5],28.8% [at 15.1 µM]
same,"activity, negative = cytotoxicity",[6],4.4% [at 19 µM]
same,"viability change, negative = cytotoxic",[7],-12.1% [at 15.8 µM]
CN1C[C@H]2c3ccccc3Oc3ccc(Cl)cc3[C@@H]2C1,Potency,[2],inactive
same,Potency,[3],inactive
same,Potency,[4],inactive
same,Potency,[5],inactive
same,Potency,[6],inactive
same,Potency,[7],inactive
same,Potency,[8],inactive
CC[N+]1(CC)CCC(=C(c2ccccc2)c2ccccc2)C1C (centres undefined),Potency,[3],inactive
same,Potency,[4],inactive
same,Potency,[5],inactive
same,Potency,[6],inactive
same,Potency,[10],inactive
same,Potency,[8],inactive
CCOC(=O)C1=C[C@]2(CC)CCCN3CCc4c(n1c1ccccc41)[C@@H]32,Potency,[1],inactive
same,Potency,[2],inactive
same,Potency,[3],inactive
same,Potency,[4],inactive
same,Potency,[5],inactive
same,Potency,[6],inactive
same,Potency,[7],inactive
same,Potency,[8],inactive
OCCNCc1ccccc1,Potency,[1],inactive
same,Potency,[2],inactive
same,Potency,[3],inactive
same,Potency,[4],inactive
same,Potency,[5],inactive
same,Potency,[9],inactive
same,Potency,[7],inactive
same,Potency,[10],inactive
same,Potency,[8],inactive
Cc1ccc(N=Nc2c(O)c(C(=O)O)cc3ccccc23)c(S(=O)(=O)O)c1,Potency,[2],inactive
same,Potency,[3],inactive
same,Potency,[4],inactive
same,Potency,[5],inactive
same,Potency,[6],inactive
same,Potency,[7],inactive
same,Potency,[8],inactive
c1ccc(-c2ccccn2)nc1,Potency,[2],inactive
same,Potency,[3],inactive
same,Potency,[4],inactive
same,Potency,[5],inactive
same,Potency,[6],inactive
same,Potency,[7],inactive
same,Potency,[8],inactive
CC(C)CC(=O)C1C(=O)c2ccccc2C1=O,Potency,[1],inactive
same,Potency,[3],inactive
same,Potency,[4],inactive
same,Potency,[5],inactive
same,Potency,[9],17.2 µM (active)
same,Potency,[7],inactive
same,Potency,[10],inactive
O=C(O)c1ccc(-n2nc(-c3ccccc3O)nc2-c2ccccc2O)cc1,Potency,[2],inactive
same,Potency,[3],inactive
same,Potency,[4],inactive
same,Potency,[5],inactive
same,Potency,[6],inactive
same,Potency,[7],inactive
same,Potency,[10],inactive
C#Cc1cccc(Nc2ncnc3cc(OCCOC)c(OCCOC)cc23)c1,Potency,[1],inactive
same,Potency,[2],inactive
same,Potency,[3],inactive
same,Potency,[4],inactive
same,Potency,[5],inactive
same,Potency,[6],inactive
same,Potency,[7],inactive
Cc1nn(C)c(Oc2ccccc2)c1/C=N/OCc1ccc(C(=O)OC(C)(C)C)cc1,Potency,[1],0.0123 µM (active)
same,Potency,[3],inactive
same,Potency,[4],inactive
same,Potency,[5],inactive
same,Potency,[9],0.486 µM (active)
same,Potency,[7],inactive
same,Potency,[10],inactive
CCC(C)c1cc(C(C)(C)C)c(O)c(C(C)(C)C)c1 (centres undefined),Potency,[1],inactive
same,Potency,[2],inactive
same,Potency,[3],inactive
same,Potency,[4],inactive
same,Potency,[5],inactive
same,Potency,[6],inactive
same,Potency,[7],inactive
same,Potency,[8],0.958 µM (active)
